Assay outcomes deposited in PubChem BioAssay by National Center for Advancing Translational Sciences (NCATS).
Only some compounds are listed: those with a hit (about 2.4% of all), similar ones and a draw of the others.
D2 ag-1: human D2 receptor agonism in beta-arrestin assay; P14416; DiscoveRx PathHunter D2 beta-arrestin, luminescence, 90 min; 100% = 57 uM dopamine signal; activation, % (concentration not given with the values); 360,000 tested, 0.084% active; in the data active means activation above about 40%; inconclusive means between about 15% and that limit
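Agonist mode: compounds alone added to overnight-plated D2 PathHunter cells for 90 min at 37 C, with 57 uM final dopamine (EC100) defining full response. Beta-arrestin recruitment detected by chemiluminescent reagent, read after 1 h at ambient temperature.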
D2 antag: D2 dopamine receptor (human) antagonism | P14416 | HEK293 TREx D2 cells, calcium flux, dopamine EC80 | inhibition, % at 10 µM | 340,000 tested, 2% active | AID 485344; in the data active means inhibition above about 30%; inactive means below that, where a call was filed; further: 0% is about no effect
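Calcium mobilization kinetics were recorded at 1 s intervals in tetracycline-induced HEK293 T-REx D2 cells, first for 180 s after compound addition and then 180 s after EC80 dopamine.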
D2 PAM-1: positive allosteric modulators of human D2 dopamine receptor | HEK293 T-REx D2, calcium flux, EC20 dopamine potentiation | potentiation, % at 10 µM | 340,000 tested, 0.34% active;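 active means potentiation over 3 SD above the plate norm, cut at about 30% in these data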; further: 0% is about no effect
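Tetracycline-induced Hek293 Trex D2 cells, force-coupled to calcium, loaded with no-wash calcium dye. Compound added with 180 s kinetic read for agonism, then EC20 dopamine and a further 180 s read for potentiation.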
D2 PAM-2: potentiates the human D2 dopamine receptor allosterically | DiscoveRx D2 beta-arrestin cells, luminescence, 90 min; 100% = 57 uM dopamine signal | potentiation, % (concentration not given with the values) | 360,000 tested, 0.23% active; in the data active means potentiation above about 50%; inconclusive means mostly about 30% to 49%
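D2 cells co-treated with compound plus 50 nM dopamine (EC20) for 90 min at 37 deg C to detect potentiation. Beta-arrestin recruitment was read as enzyme-fragment luminescence after 1 h at ambient temperature. Full response was set by 57 uM dopamine.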
D2 ag-2: agonists of human D2 dopamine receptor; AID 485358; 340,000 tested, 0.53% active; HEK293 T-REx D2 cells, calcium flux agonist mode; activation, % at 2 µM;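 active means activation over 3 SD above normal in the single-dose calcium agonist read, cut at about 30% in these data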; further: 0% is about no effect
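Tetracycline-induced HEK293 T-REx cells with force-coupled D2 receptor, plated overnight at 30 C, loaded with no-wash calcium dye. After a 10 s baseline, compound was pin-added and calcium flux read kinetically for 180 s; calcium rises flagged agonists.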
D3 ag: activates human D3 dopamine receptor beta-arrestin recruitment | Potency, µM (doses to about 76.9 µM), for the others: at the highest dose activation, usual class: activators | 2,300 tested, 4% active | shares compounds with D2 ag-2 | AID 720506 | DiscoveRx D3 beta-arrestin cells, luminescence, 90 min;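 further: potency means the concentration at half of the fitted maximal effect; 100% = dopamine control response; nearly all actives have a fitted effect of over 70% in size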
Target sequence (P35462 whole entry, looked up): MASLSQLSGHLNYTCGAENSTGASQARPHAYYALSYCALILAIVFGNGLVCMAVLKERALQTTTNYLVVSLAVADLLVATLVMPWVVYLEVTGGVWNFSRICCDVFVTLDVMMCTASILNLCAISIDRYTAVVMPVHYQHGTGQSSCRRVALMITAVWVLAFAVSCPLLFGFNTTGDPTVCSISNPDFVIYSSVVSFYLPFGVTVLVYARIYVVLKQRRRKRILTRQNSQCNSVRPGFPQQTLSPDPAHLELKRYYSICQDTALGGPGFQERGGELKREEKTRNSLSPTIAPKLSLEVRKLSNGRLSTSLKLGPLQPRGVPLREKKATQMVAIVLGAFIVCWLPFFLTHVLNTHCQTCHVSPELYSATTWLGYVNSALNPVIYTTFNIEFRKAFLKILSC
D2 ag-3: activates human D2 dopamine receptor in D3 counterscreen. AID 720507. shares compounds with D2 ag-2. 2,300 tested, 5.9% active. DiscoveRx PathHunter D2 beta-arrestin, luminescence, 90 min; response scale: percent relative to full dopamine signal. Potency, µM (highest dose often 76.9 µM), inactives show at the highest dose activation, usual class: activators; further: potency means the concentration at half of the fitted maximal effect; % of control where 0% means no effect; nearly all actives have a fitted effect of over 70% in size
Numbers without * were called inactive; ? = inconclusive; . = no result shown. Unless noted, the call rests on the fitted dose curve; in most records, active means well fitted activation curve with a large enough effect; inconclusive means small, poorly fitted or top-dose-only effect; inactive means flat fitted curve, though single readings scatter.

SMILES | D2 ag-1 | D2 antag | D2 PAM-1 | D2 PAM-2 | D2 ag-2 | D3 ag | D2 ag-3
Fc1ccccc1N1CCN(C2CCCN(Cc3ccccc3C(F)(F)F)C2)CC1 (stereo not given) | -2 | . | -9 | -4 | . | 3% | 21%
COc1cc(OC)c(N(C)C(=O)c2sc3nc4n(c(=O)c3c2C)CCCC4)cc1Cl | . | . | -9 | . | 3 | . | .
COc1ccccc1NC(=O)C1=C(C)Nc2nnnn2C1c1cc(Br)c(O)c(OC)c1 (stereo not given) | . | . | -9 | . | 1 | . | .
CC(C)c1c(C(=O)N/N=C/c2ccc3c(c2)OCO3)nnn1-c1nonc1N | 2 | 10 | 10 | -3 | 0 | . | .
N#Cc1ccc(NC(=O)CN2CCN(c3ccccn3)CC2)cc1 | 48* | 68* | -30 | 21 | 77* | ? | 40µM*
CCN(CC)C(=O)CN1C(=O)COc2ccc(S(=O)(=O)N3CCOCC3)cc21 | . | . | -1 | . | 0 | . | .
Cc1[nH][nH]c(=O)c1C=NCc1cccnc1 | -2 | 2 | 4 | 4 | 1 | . | .
COCCN(C(=O)C1CCN(C(=O)c2ccccc2C)CC1)c1c(N)n(CC(C)C)c(=O)[nH]c1=O | 0 | -6 | 5 | -4 | 0 | -1% | -2%
Cc1ccc(S(=O)(=O)N2CCCC2CNC(=O)C(=O)NC2CC2)cc1 (stereo not given) | 1 | 7 | -11 | 2 | 34* | 1% | -2%
COc1cc(C#Cc2c(-c3cncn3C)n(C)c3ccc(-c4cnc(OC)nc4)cc23)cc(OC)c1 | 3 | 7 | 9 | -20 | -1 | -3% | -3%
Cn1c(C(=O)NCCN2CCN(c3ccccc3F)CC2)cc2c(=O)n(C)c3ccccc3c21 | 10 | 95* | -35 | -10 | 54* | -8% | 11%
CCN1CCN(C(c2cccc(F)c2)c2c(O)cc(C)n(Cc3ccco3)c2=O)CC1 (stereo not given) | . | . | -5 | . | -1 | . | .
Cc1c(N=c2scc(-c3ccccc3)n2C)c(=O)n(-c2ccccc2)n1C | ? | 76* | -16 | -6 | 66* | -1% | ?
CCCN1CCc2c(sc(NC(=O)c3ccc(S(=O)(=O)N4CCN(C(=O)OCC)CC4)cc3)c2C(N)=O)C1 | -3 | -22 | -13 | -9 | 47* | -9% | -4%
Fc1ccccc1N1CCN(CCCNc2ccc3nncn3n2)CC1 | 43* | 90* | -25 | 11 | 95* | ? | ?
OC(CSc1c(Cl)cccc1Cl)CN1CCN(c2ccccc2F)CC1 (stereo not given) | ? | 65* | -25 | -11 | 68* | ? | ?
COc1cc(-c2noc(-c3ccc(NC4CCCCC4)c([N+](=O)[O-])c3)n2)cc(OC)c1OC | . | . | -14 | . | -1 | . | .
Cc1cccc(N2C(=O)c3cccc4c(N(C)CCO)ccc(c34)C2=O)c1 | -10 | 7 | 1 | -7 | 0 | -5% | 3%
O=C1OC(c2ccccc2)(c2ccc(O)cc2)c2ccccc21 (stereo not given) | -1 | . | . | -2 | . | . | .
Cc1ccc(NS(=O)(=O)c2cc(Br)cnc2N)cc1C | 5 | -27 | 6 | -8 | 0 | . | .
Cn1ccc2cc(S(=O)(=O)N3CCN(C(=O)Nc4cccc(F)c4)CC3)ccc21 | . | . | -8 | . | 1 | . | .
Fc1ccccc1N1CCN(CC2CCCCC2)CC1 | 1 | 89* | -18 | -2 | 15 | 19% | 23%
CN1CCc2c(sc(/N=C/c3cc(C(C)(C)C)ccc3O)c2C#N)C1 | 43* | 90* | -23 | 27 | 92* | 20% | ?
CCCn1c(N2CCN(C(=O)Nc3ccc(Cl)cc3)CC2)nc2ccccc21 | ? | . | . | 7 | . | 13% | ?
CCC(C)NS(=O)(=O)c1ccc(NC(=O)c2ccc([N+](=O)[O-])cc2Cl)cc1 (stereo not given) | -3 | 37* | 5 | -3 | -2 | . | .
SMILES | D2 ag-1 | D2 antag | D2 PAM-1 | D2 PAM-2 | D2 ag-2 | D3 ag | D2 ag-3
CCOCCCNC(=O)c1ccc2c(c1)N(CC)C(=O)c1ccccc1S2=O (stereo not given) | -7 | 17 | -28 | -31 | 1 | . | .
COc1ccc(OCC(=O)Nc2nc(-c3ccc(Br)cc3)ns2)cc1 | . | . | 15 | . | 4 | . | .
O=C1CCN(CCCc2ccccc2)CCN1[C@H](CO)c1ccccc1 | 0 | 23 | 8 | -15 | 0 | ? | 20%
CCOC(=O)C1CCCN(C(=O)c2cccc(NC(=O)c3nsc4ccccc34)c2)C1 (stereo not given) | . | . | -4 | . | 1 | . | .
CCCOc1ccc(C2c3c(oc4ccccc4c3=O)C(=O)N2c2nc(C)c(C(=O)OCC)s2)cc1 (stereo not given) | . | . | 0 | . | 1 | . | .
COc1cc(C(=O)N(Cc2ccccc2)c2cccc(C)c2)ccc1OCC(=O)N1CCOCC1 | 1 | . | . | -6 | . | . | .
Cc1cccc(C(=O)NCC(=O)N2CC=C(c3ccccc3)CC2)c1 | 1 | 0 | -5 | 1 | 0 | -1% | -1%
COc1ccc(NC(=O)CN2CCN(c3ccccn3)CC2)cc1Cl | 9 | -12 | -19 | -5 | 66* | ? | 14%
CCOC(=O)c1sc(NC(=O)c2c(CC)noc2C)nc1C | -1 | 0 | -10 | 0 | 0 | -2% | -1%
CCNC(=S)NNC(=O)c1ccccc1OC(F)F | -1 | 33* | -22 | -12 | 26 | -23% | -4%
CC1(C)NC(=O)N(CC(=O)N2CCN(S(=O)(=O)c3cc(Cl)ccc3Cl)CC2)C1=O | -2 | . | 7 | 2 | . | -9% | -3%
CC(=O)Nc1cccc(C(=O)OCc2csc(CC(=O)Nc3ccccc3C)n2)c1 | -1 | 3 | -3 | 0 | 0 | 1% | 2%
CCCOc1ccc(CSc2nnc(CCC)n2N)cc1 | -3 | 0 | 2 | -1 | 0 | . | .
CC(=O)OCC1=C[C@@H]2OC(=O)C3=CO[C@@H](O[C@@H]4O[C@H](CO)[C@@H](O)[C@H](O)[C@H]4O)[C@H]1[C@@H]32 | -2 | 4 | 1 | -5 | 0 | 1% | -3%
CCCCNc1sc(S(=O)(=O)CCC)nc1S(=O)(=O)c1ccc(C)cc1 | . | . | 13 | . | 0 | . | .
CCOc1ccc(-c2c(C)nn3c(C)c(C(=O)Nc4cc(C)cc(C)c4)cnc23)cc1OCC | . | . | 2 | . | 0 | . | .
COc1ccc2occ(C(C)=O)c2c1 | 2 | 11 | -8 | -11 | 1 | . | .
O=C(CCN1CCN(c2ccccc2F)CC1)Nc1ccccc1Cl | -1 | 88* | -24 | -10 | 70* | -3% | 21%
